From PubChem BioAssay AID463173 (ICCB-Longwood Screening Facility, Harvard Medical School, 2010)
Hit rate of the full screen: of about 52,000 compounds, about 4,300 (8.3%) were called active. Rule as the data show it: active = survival mostly below about 52% (no sharp cut-off); inactive = mostly above about 56%. The entries come from a sample that favours actives as a whole.

The molecules below were run on DeltatarO mutant (assay: S. aureus survival, RN4220 and DeltatarO strains – OD600, teichoic acid synthesis inhibitors, primary screen (AID 463173)). Conditions: S. aureus RN4220 wild type/DeltatarO growth, OD600, 18 h, active compounds read low, screened at 18.75 µg/mL (by protocol).
For `COc1ccc(C(=O)NCCn2cc(SCc3cc(C)ccc3C)c3ccccc32)cc1`, the survival was 57% (inactive).
In the case of `O=C(Nc1ccc2nc(SCC(=O)N3CCCC3)sc2c1)c1cccc(Cl)c1`, the survival is reported as 52% (inactive).
`CC(C)CSc1oc(-c2ccco2)nc1S(=O)(=O)c1ccc(Br)cc1` was tested, and the survival was 33% (active).
`CCC(C)(C)N1CC(=O)N(Cc2ccccc2)C(c2ccc(OC)cc2)C1=O` (stereo not drawn) was tested, and the survival was 78% (inactive).
`O=C(O)c1c(-c2ccccc2)oc2ccc(OCc3c(F)cccc3Cl)cc12` was tested, and the survival was 29% (active).
`O=C(NC12CC3CC(CC(C3)C1)C2)c1ccco1` was tested, and the survival was 72% (inactive).
For `CCc1ccc(NC(=O)Cn2nnc(C(=O)Nc3ccc(F)cc3)c2N)cc1`, the survival was 99% (inactive).
`COc1ccc(CNC(=O)CCc2c(C)nc3c(c2C)c(=O)n(C)c(=O)n3C)cc1` was tested, and the survival was 115% (inactive).
With `CCc1ccc(NC(=O)N2c3ccccc3Sc3ccccc32)cc1` the survival was -2% (active).
In the case of `CCN1CCc2c(sc(NC(=O)c3ccc(S(=O)(=O)N(CCOC)CCOC)cc3)c2C(N)=O)C1`, the survival is reported as 69% (inactive).
With `CC1CCCCN1C(=O)CSc1nc2ccccc2c(=O)[nH]1` (stereo not drawn) the survival was 82% (inactive).
For `Cn1c(NCc2cccc(Cl)c2)nc2ccccc21`, the survival was 104% (inactive).
For `CCOc1ccc(N2CC(NC(=O)Cc3ccccc3)CC2=O)cc1` (stereo not drawn), the survival was 135% (inactive).
With `COc1ccc(OCc2ccc(-c3nc(C#N)c(NCc4cccnc4)o3)o2)cc1` the survival was 56% (inactive).
With `CCc1c(C)sc2c1CCN(C(=O)Nc1ccccc1C(=O)OC)C2c1ccc(OC)cc1` (stereo not drawn) the survival was 92% (inactive).
`COc1ccc(CCNC(=O)CCCn2c(SCC(N)=O)nc3cc4c(cc3c2=O)OCO4)cc1OC` was tested, and the survival was 72% (inactive).
`CCOC(=O)c1nc(Nc2ccc(Cl)cc2)c2c(C)noc2n1` was tested, and the survival was 68% (inactive).
For `CCC(C)c1ccc(NC(=O)CSc2nncn2N)cc1` (stereo not drawn), the survival was 76% (inactive).
For `COc1cccc(CN(C(=O)COc2ccc(Cl)c(C)c2)C2CCS(=O)(=O)C2)c1` (stereo not drawn), the survival was 71% (inactive).
`COc1ccc(OC)c(CNC(=O)c2cc(=O)[nH]c3ccc(S(=O)(=O)N4CCCCC4C)cc23)c1` (stereo not drawn) was tested, and the survival was 6% (active).
In the case of `CCOc1ccc(NC(=O)CCNS(=O)(=O)c2cccc3nsnc23)cc1`, the survival is reported as 52% (inactive).
`Cc1ccc(CCNC(=O)CCSCc2ccccc2F)cc1` was tested, and the survival was -4% (active).
With `COc1ccc(N2CCN(C(=O)Nc3ccc(Cl)cc3)CC2)cc1` the survival was 168% (inactive).
`CCOC(=O)c1c(NC(=O)c2cc(=O)c3ccc(C)cc3o2)sc(C)c1C` was tested, and the survival was 100% (inactive).
In the case of `Cc1ccc(C)c(NC(=O)Cn2c(=O)n(CCC(C)C)c(=O)c3cccnc32)c1`, the survival is reported as 76% (inactive).
In the case of `COc1ccc(N2CCN(C(=O)NCc3noc4ccccc34)CC2)cc1`, the survival is reported as 42% (inactive).
`CCc1nn(CC(=O)NCc2ccccc2Cl)c(=O)c2cc3ccccc3n12` was tested, and the survival was 62% (inactive).
With `O=C(CSc1c2c(nc3ccc(Cl)cc13)CCCC2)N1CCCCC1` the survival was 22% (active).
For `COc1ccc(NC(=O)CSc2nc3ccccc3nc2N2CCOCC2)c(OC)c1`, the survival was 76% (inactive).
In the case of `Cc1ccc(C(=O)N2CCC(C)CC2)cc1NC(=O)c1nsc2ccccc12`, the survival is reported as 96% (inactive).
With `COc1ccc(Nc2cc(C(=O)NCc3cccs3)c3ccccc3n2)cc1` the survival was 131% (inactive).
`CC(=O)c1cccc(NS(=O)(=O)c2cc3c(cc2C)N(C(C)=O)CCO3)c1` was tested, and the survival was 95% (inactive).
With `CC(C)(C)OC(=O)N1CCC(c2c(C(=O)NC3CCN(Cc4ccccc4)CC3)cnn2-c2cccc(F)c2)CC1` the survival was 92% (inactive).
`COC(=O)c1cc2oc(C)cc2n1Cc1c(C)cc(C)cc1C` was tested, and the survival was 46% (inactive).
In the case of `Cc1ccc(NC(=O)c2sc3ncnc(N(C)C4CCCCC4)c3c2C)cc1`, the survival is reported as 144% (inactive).
For `Cc1c(C(=O)O)oc2c1-c1nn(Cc3ccccc3Cl)cc1CC2`, the survival was 80% (inactive).
In the case of `O=C(Nc1cccc(F)c1)[C@@H](c1ccccc1)N1Cc2ccccc2C1=O`, the survival is reported as 46% (active).
In the case of `CCOc1ccccc1C(=O)Nc1ccc(S(=O)(=O)Nc2ncccn2)cc1`, the survival is reported as 76% (inactive).
In the case of `O=C1CCCN1c1ccc(S(=O)(=O)N2CCCCC2)cc1`, the survival is reported as 93% (inactive).
For `CN1CCN(CCCNC(=O)c2cnn(-c3ccccc3)c2-n2cccc2)CC1`, the survival was 87% (inactive).
With `Cc1ccc(CCNC(=O)NCc2noc3ccccc23)cc1` the survival was 102% (inactive).
`COc1ccc(NC(=O)c2ccco2)cc1NC(=O)COc1ccc(C)c(C)c1` was tested, and the survival was 49% (inactive).
With `COc1ccc(C)cc1-n1c(-c2ccc(Cl)cc2)cc2c1CC(C)(C)CC2=O` the survival was 86% (inactive).
In the case of `Clc1cccc(N2CCN(c3ncnc4c3nc3n4CCCCC3)CC2)c1`, the survival is reported as 11% (active).
In the case of `CCn1c(NCc2ccc(OC)c(OC)c2)nc2ccccc21`, the survival is reported as 116% (inactive).
`Cc1cc(F)ccc1NC(=O)CN1C(=O)CCc2cc(S(=O)(=O)N3CCOCC3)ccc21` was tested, and the survival was 76% (inactive).
With `COc1ccc2oc(-c3ccc(C)c(NC(=O)c4sc5ccccc5c4Cl)c3)nc2c1` the survival was 48% (active).
`Cc1ccc(C)c(S(=O)(=O)c2cnc(SCC(=O)Nc3ccc(F)cc3F)[nH]c2=O)c1` was tested, and the survival was 43% (active).
With `CCc1ccccc1NC(=O)Cn1nnc2sc3c(c2c1=O)CCC(C(C)(C)C)C3` (stereo not drawn) the survival was 47% (active).
For `O=C(Nc1ccccc1O)c1ccccn1`, the survival was 77% (inactive).
For `O=C(Nc1ccc(Cl)cc1)C1CCN(c2nc3ccccc3nc2C(F)(F)F)CC1`, the survival was 25% (active).
In the case of `O=C(Nc1ccc(OC(F)(F)F)cc1)C1CCCN(S(=O)(=O)c2cccc3nonc23)C1` (stereo not drawn), the survival is reported as 96% (inactive).
With `CC(C)CCNC(=O)c1ccc2c(c1)N(Cc1cccc(Cl)c1)C(=O)c1ccccc1S2` the survival was 83% (inactive).
`CCOC(=O)c1noc2ncn(CC(=O)Nc3ccccc3OC)c(=O)c12` was tested, and the survival was 118% (inactive).
For `CCOc1ccc(Nc2c(S(=O)(=O)c3ccc(Cl)cc3)cnc3ccc(OC)cc23)cc1`, the survival was 67% (inactive).
With `COc1ccc(CCNC(=O)c2ccc(Cn3c(=O)c4ccccc4n(CC(=O)C(C)(C)C)c3=O)cc2)cc1OC` the survival was 86% (inactive).
In the case of `COc1ccc(NC(=O)C(C)Sc2nc(C)cc(=O)[nH]2)cc1` (stereo not drawn), the survival is reported as 101% (inactive).
With `CCOc1ccc(CNC(=O)c2ccc(NC(=O)c3nsc4ccccc34)cc2)cc1` the survival was 79% (inactive).
In the case of `O=C(CCn1c(=O)c2cccn2c2cccnc21)N1CCN(c2ccc(F)cc2)CC1`, the survival is reported as 88% (inactive).
`COc1ccc(-c2noc(C3CC(=O)N(c4ccc5c(c4)OCCO5)C3)n2)c(OC)c1` (stereo not drawn) was tested, and the survival was 98% (inactive).
For `CCCSc1ncc(Cl)c(C(=O)Nc2c(C(=O)Nc3ccc(OC)cc3)oc3ccccc23)n1`, the survival was 68% (inactive).
`COc1ccc(CNC(=O)c2ccc3c(c2)CCN3S(=O)(=O)c2ccc(C)cc2)cc1` was tested, and the survival was 55% (inactive).
In the case of `COc1ccccc1OCCn1c(-c2ccc(Cl)cc2)nc2ccccc2c1=O`, the survival is reported as 77% (inactive).
`CC(C)CCNC(=O)c1nn(C)c2c1CSc1ccccc1-2` was tested, and the survival was 70% (inactive).
For `CCOC(=O)c1ccc2c(c1)[C@@H]1C=CC[C@@H]1[C@H](c1cccc(OC)c1OC)N2`, the survival was -10% (active).
In the case of `COc1ccccc1NC(=O)C1=C(C)Nc2nc(SCc3ccccc3Cl)nn2C1c1ccccn1` (stereo not drawn), the survival is reported as 171% (inactive).
`Cc1ccc(C)c(NC(=O)CN(CCc2ccccc2)S(=O)(=O)c2ccccc2)c1` was tested, and the survival was 46% (active).
With `CCC1CN(C(=O)Nc2cccc3c2CCCC3)c2cc(C)ccc2O1` (stereo not drawn) the survival was 49% (inactive).
For `COc1ccc(C2CC(=O)c3cnc4c(-c5ccccc5)c(C)nn4c3C2)c(OC)c1` (stereo not drawn), the survival was 82% (inactive).
For `CC1CCCCC1NC(=O)CSc1nncn1N` (stereo not drawn), the survival was 84% (inactive).
`Oc1ccc(CNc2ccccc2Cl)c2cccnc12` was tested, and the survival was 115% (inactive).
In the case of `COc1cccc(N2CCN(C(=O)C3CCCN(S(=O)(=O)c4ccc(Br)s4)C3)CC2)c1` (stereo not drawn), the survival is reported as 76% (inactive).
In the case of `O=C(COc1ccc(F)cc1)Nc1nnc(S(=O)(=O)N2CCc3ccccc32)s1`, the survival is reported as 17% (active).
For `Cc1cccc(C)c1NC(=O)Cn1cc(S(=O)(=O)Cc2ccc(F)cc2)c2ccccc21`, the survival was 78% (inactive).
In the case of `O=C1OC(C(=O)Nc2cc(C(F)(F)F)ccc2Cl)Cc2ccccc21` (stereo not drawn), the survival is reported as 56% (active).
For `Cc1ccc(CCNC(=O)c2cc3c(s2)-c2c(C)cccc2OC3)cc1`, the survival was 93% (inactive).
In the case of `CCOc1ccccc1NC(=O)CSc1ncc2c(n1)-c1ccccc1N(CC)S2(=O)=O`, the survival is reported as 92% (inactive).
For `COc1ccc(NC(=O)CSc2ncc(-c3ccc(Cl)cc3)[nH]2)cc1OC`, the survival was 78% (inactive).
In the case of `CCCN1C(=O)C(Cc2nc3ccccc3c(=O)n2-c2ccccc2)c2cc(C)ccc21` (stereo not drawn), the survival is reported as 68% (inactive).
For `Cc1ccc2c(c1)C(c1ccc(F)cc1)N(C(=O)COc1ccc(Cl)cc1Cl)CC(=O)N2` (stereo not drawn), the survival was 45% (active).
`O=S(=O)(Nc1ccc(-c2ccc(N3CCCCC3)nn2)cc1)c1ccc(OC(F)(F)F)cc1` was tested, and the survival was 82% (inactive).
In the case of `COc1ccc(CC(=O)NCc2nc3cccnc3n2Cc2ccc(C)cc2)cc1`, the survival is reported as 92% (inactive).
In the case of `COc1ccc(NC(=O)c2ccco2)cc1NC(=O)c1cc(OC)c(OC)c(OC)c1`, the survival is reported as 71% (inactive).
With `CCn1c(=O)c2cc(C(=O)NCCc3cccc(C)c3)sc2c2ccccc21` the survival was 70% (inactive).
For `Cc1cccc(NC2=NCC(=O)N2Cc2ccccc2)c1`, the survival was 89% (inactive).
With `O=C1[C@@H]2CSC(c3ccc(C(F)(F)F)cc3)N2C(=O)N1c1ccccc1` (stereo partly drawn) the survival was 81% (inactive).
In the case of `O=C(c1ccccc1)N(C(=O)c1ccccc1)c1ccccn1`, the survival is reported as 71% (inactive).
`Cc1ccc(C)c(CN2C(=O)c3ccccc3S(=O)c3ccc(C(=O)NCc4ccco4)cc32)c1` (stereo not drawn) was tested, and the survival was 72% (inactive).
In the case of `Cc1cccc2nc(-c3cccnc3)c(Nc3ccc(C(C)C)cc3)n12`, the survival is reported as 70% (inactive).
For `Cc1nn(C(=O)c2ccc(Cl)cc2)c(C)c1S(=O)(=O)N1CCCCCC1`, the survival was 80% (inactive).
`CCc1cccc(-n2c(C)nc3c(cnn3-c3ccc(C)c(C)c3)c2=O)c1` was tested, and the survival was -1% (active).
For `COc1cc(OC)c(NC(=O)c2ccc(-n3cnc4cccnc43)cc2)cc1Cl`, the survival was 52% (active).
With `O=C(CNCc1ccccc1F)Nc1ccc(N2CCCC2)cc1` the survival was 102% (inactive).
